Among all 320,000 compounds or so, about 2,100 (0.66%) were called active.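 The calls were made as follows: active = inhibition above the mean inhibition of all tested compounds plus 3 SD, set per campaign (cut at about 40% in these data); inactive = the rest.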 This excerpt belongs to a sample that is enriched for actives.

For the experiment, the target named is Induced myeloid leukemia cell differentiation protein Mcl-1 (Homo sapiens) (UniProt Q07820). Put plainly: MCL1-BIM peptide interaction disruptors – biochemical, fluorescence polarization, primary screen (AID 2057).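 Also: 0% = DMSO wells and 100% = unlabeled Bim-BH3 peptide control; higher means more loss of mP so more displacement of Bim peptide.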 As to conditions: GST-MCL1 / FITC-Bim-BH3 fluorescence polarization; at 10.9 µM; stronger effect = higher value. (Polarisation of emitted light reports the rotation of a fluorescent probe.)
Sequence of Induced myeloid leukemia cell differentiation protein Mcl-1 (Homo sapiens) (Q07820 whole entry, looked up): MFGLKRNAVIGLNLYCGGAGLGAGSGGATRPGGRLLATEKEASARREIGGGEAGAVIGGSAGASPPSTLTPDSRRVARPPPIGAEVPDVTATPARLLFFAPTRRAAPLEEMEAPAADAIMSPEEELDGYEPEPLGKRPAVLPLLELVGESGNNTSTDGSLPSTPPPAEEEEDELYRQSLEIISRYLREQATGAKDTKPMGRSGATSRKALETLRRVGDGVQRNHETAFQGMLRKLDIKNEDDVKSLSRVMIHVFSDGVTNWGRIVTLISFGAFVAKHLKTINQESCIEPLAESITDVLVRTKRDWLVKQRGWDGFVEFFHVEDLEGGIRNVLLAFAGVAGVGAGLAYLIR
Regarding `COc1cccc(N2C(=O)NC(=O)/C(=C\c3cn(C)c4ccccc34)C2=O)c1`, the inhibition is 55% (active).

For `Cc1cc(/C=C2/C(=O)NC(=O)N(Cc3ccco3)C2=O)c(C)n1-c1ccc(C(=O)O)cc1`, the inhibition was -11.8% (inactive).

Turning to `Cc1ccc(C)c(NC2=NCCCS2)c1`, the inhibition was 0.88% (inactive).

As to `COc1ccc(N2C(=O)/C(=C/c3ccco3)C(=O)NC2=S)cc1`, the inhibition was 53.9% (active).

In the case of `COc1ccc(CN2C(=O)NC(=O)/C(=C\c3ccc(OC)c(OC)c3OC)C2=O)cc1`, the inhibition was -3.16% (inactive).

Take `Cc1cccc(OP(=O)(Oc2cccc(C)c2)OC(c2ccccc2)C(F)(F)F)c1` (stereo not given): the inhibition was 2.04% (inactive).

Turning to `COc1cccc(OC)c1C(=O)NC(=S)N1C[C@H]2C[C@H](C1)c1cccc(=O)n1C2`, the inhibition is 9.55% (inactive).

Consider `CN(c1ccccc1)c1ccc([N+](=O)[O-])c2nonc12`, for which the inhibition is -24.9% (inactive).

Consider `Cc1ccccc1N1C(=O)NC(=O)/C(=C\c2cc(C)n(C)c2C)C1=O`, for which the inhibition is 1.23% (inactive).

On to `C=CCN1C(=O)C2(C(C(=O)OCC)=C(N)Oc3c2c(=O)oc2ccccc32)c2ccccc21` (stereo not given), for which the inhibition is 1.78% (inactive).

With `CCOP(=S)(OCC)SCOC(=O)NCC(=O)OC`, the inhibition was 6.09% (inactive).

`CCN(CC)C(=O)Oc1ccc(NC(=O)N2CCOCC2)cc1`: the inhibition was 3.93% (inactive).

For the molecule `O=C1NC(=O)N(c2ccccc2)C(=O)/C1=C/c1ccc([N+](=O)[O-])s1`, the inhibition is 44.1% (active).

Regarding `Cc1c(C(=O)O)cccc1-n1c(C)cc(/C=C2\C(=O)NC(=O)N(c3ccc4c(c3)OCO4)C2=O)c1C`, the inhibition is 2.52% (inactive).

In the case of `O=C(CCC(=O)N1C[C@H]2C[C@@H](C1)c1cccc(=O)n1C2)NCc1ccccc1C(F)(F)F`, the inhibition is 2.96% (inactive).

For orientation: inhibition means the relative decrease from the control value, in per cent.

The record behind these values is PubChem BioAssay AID2057 (The Scripps Research Institute Molecular Screening Center, 2009).
